# Source: PubChem BioAssay (NCI)
# The panel holds about 83,000 compounds, 20% with a hit somewhere; the sample as a whole holds those more often.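 Interpretation: 100, growth as untreated; towards 0, rising growth inhibition; 0, no net growth; 0 to -100, cell death. Compounds scoring below 10 were considered active.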 A number with no mark means an inactive call. The source made the active and inactive calls.
# Key:
# Experiment in all cases: NCI-60 one-dose screen, 48 h (100 = growth as untreated, 0 = no growth, -100 = all killed)
# Settings in all cases: 10 µM unless noted
# [1] = tested on: NCI-H23 lung
# [2] = tested on: NCI-H226 lung
# [3] = tested on: NCI-H322M lung
# [4] = tested on: HOP-62 NSCLC
# [5] = tested on: NCI-H460 lung
# [6] = tested on: HOP-92 NSCLC
# [7] = tested on: A549/ATCC NSCLC
# [8] = tested on: 786-0 renal
# [9] = tested on: COLO 205 colon
# [10] = tested on: DU-145 prostate
# [11] = tested on: K-562 leukemia
# [12] = tested on: MALME-3M melanoma
# [13] = tested on: MDA-MB-231 breast
# [14] = tested on: RXF 393 renal
# [15] = tested on: SF-268 CNS
# [16] = tested on: SF-295 CNS
# [17] = tested on: SF-539 CNS
# [18] = tested on: UACC-257 melanoma
# [19] = tested on: M14 melanoma
# [20] = tested on: NCI-H522 lung
SMILES,growth [1],growth [2],growth [3],growth [4],growth [5],growth [6],growth [7],growth [8],growth [9],growth [10],growth [11],growth [12],growth [13],growth [14],growth [15],growth [16],growth [17],growth [18],growth [19],growth [20]
CCC[S@@](=O)c1ccc2nc(NC(=O)OC)[nH]c2c1,93.3%,85.6%,96%,66.2%,99.5%,84%,65.7%,91.6%,96.4%,107%,40.9%,89.2%,83.3%,95.2%,96.1%,88%,90.8%,57%,73.2%,–
C=C(C)[C@@H]1CC[C@]2(C(=O)NCCCO)CC[C@]3(C)[C@H](CC[C@@H]4[C@@]5(C)CCCNC(C)(C)[C@@H]5CC[C@]43C)[C@@H]12,77.3%,79.8%,78.6%,89.9%,68.9%,58.1%,73.1%,85.6%,–,89.1%,3.26% (active),-74.4% (active),49%,58.2%,77.9%,89.3%,70.4%,-44.2% (active),33.7%,–
O=C1c2ccccc2C(=O)c2c1oc1c2c(=O)[nH]c2ccc(Cl)cc21,21.2%,-28.8% (active),14%,-38.7% (active),-69.7% (active),-37.2% (active),-0.0514% (active),2.5% (active),85.7%,-45.4% (active),12.9%,-51.7% (active),-42.2% (active),-46.3% (active),-31.7% (active),-1.34% (active),-28% (active),18.8%,10.4%,–
Cc1[nH]c(N=Nc2ccccc2)nc1N=Nc1ccccc1,36.3%,12.7%,39%,36.5%,16.2%,40.3%,27%,6.21% (active),17.2%,33.6%,23.6%,30.2%,38.1%,-31.9% (active),19.2%,17.4%,6.93% (active),-42.4% (active),3.54% (active),–
C#CCN(CCCOc1ccc(Cl)cc1Cl)CCCSC(=O)CCCCCN1/C(=C\C=C2/CCCC(/C=C/C3=[N+](CCCCCC(=O)[O-])c4ccccc4C3(C)C)=C2Cl)C(C)(C)c2ccccc21,45.3%,-10.9% (active),83.7%,30.7%,11.8%,13.7%,66%,25.4%,–,47%,0.955% (active),-56.2% (active),-6.25% (active),-45.2% (active),7.44% (active),53.3%,-50.2% (active),30.8%,49.7%,-10.3% (active)
C=C(C)[C@@H]1CC[C@]2(C(=O)OCCOCCOCC[P+](c3ccccc3)(c3ccccc3)c3ccccc3)CC[C@]3(C)[C@H](CC[C@@H]4[C@@]5(C)CC[C@H](OC(C)=O)C(C)(C)[C@@H]5CC[C@]43C)[C@@H]12,-84.6% (active),-85.3% (active),-93.8% (active),-84.9% (active),-80.5% (active),-87.3% (active),-88.3% (active),-91.6% (active),-75.7% (active),-91.1% (active),-74.3% (active),-85.1% (active),-91.3% (active),-90.4% (active),-74.7% (active),-92% (active),-90.9% (active),-83.4% (active),-83.1% (active),–
Cc1nc2sc(C(=O)Nc3cccc4ccccc34)c(N)c2cc1C(C)O (stereo unspecified),26.2%,70.7%,44.8%,39.8%,9.5% (active),83.7%,22.7%,34.1%,-5.28% (active),13.6%,8.19% (active),85.1%,33.1%,21.7%,51.4%,10.8%,0.0649% (active),64%,15.4%,–
COc1ccc(-c2cs/c(=N\N=C\c3ccc(O)cc3O)n2/N=C/c2ccc(O)cc2O)cc1,-28.5% (active),-30.5% (active),5.37% (active),-38.5% (active),-10.5% (active),2.31% (active),-21.5% (active),6.51% (active),-81.1% (active),4.25% (active),-4.98% (active),-22.5% (active),1.96% (active),-35.6% (active),4.27% (active),-24.4% (active),-33.1% (active),-3.6% (active),–,–
COc1cc(-c2nn(-c3ccc(Br)cc3)cc2CO)ccc1O,95.2%,105%,93.8%,95.4%,101%,90.8%,78.1%,95.6%,119%,93.6%,74.2%,119%,68.9%,116%,77.7%,98.6%,92%,90.7%,–,–
[2H]c1cc2c(c([2H])c1F)/C(=C/c1[nH]c(C)c(C(=O)NCCN(CC)CC)c1C)C(=O)N2,43.5%,40.5%,47.7%,28.9%,47.5%,26.6%,56.5%,32.5%,–,34.6%,55.3%,10.8%,67.7%,25%,57.7%,85.1%,45.3%,69.2%,20.6%,–
O=C(NC[C@H](O)CN1CCc2ccccc2C1)c1cc(NC2COC2)ncn1,99.7%,108%,93.6%,92.8%,97.8%,112%,93.4%,92%,92.4%,103%,108%,93.3%,94.6%,114%,86%,97.7%,97.4%,116%,92.4%,–
Cc1cccc2nc3c(n12)C(=O)C(=O)c1ccccc1-3,39.6%,80%,90%,26%,37.3%,92.6%,61.2%,106%,98.3%,76.9%,28.9%,64.4%,63.9%,103%,80.8%,82.7%,69.3%,49.5%,67.1%,–
Cc1[nH]c2ncnc(Oc3ccc(NC(=O)Nc4ccc(Cl)c(C(F)(F)F)c4)cc3)c2c1C,56.7%,75.1%,69.6%,59.3%,36.1%,91.9%,45.3%,84%,60.3%,66.4%,26.6%,61.6%,44.6%,74.3%,53%,62.4%,56%,64.2%,52.1%,–
COc1ccccc1N1CCN(CCCOc2ccc(C(=O)/C=C3/C(=O)Nc4ccccc43)cc2)CC1,45.3%,53%,88.7%,38.2%,66.4%,18.2%,76%,45.7%,65.5%,81.8%,17.6%,66.5%,57%,72.4%,86.9%,71.1%,81.5%,90.2%,66%,–
O=C(Nc1ccc2ncnc(Nc3ccc(F)c(Cl)c3)c2c1)c1ccccc1,74.6%,72.2%,27.2%,72.3%,30.4%,97.2%,50.4%,47.7%,97.3%,36.1%,69.4%,90.4%,79.8%,73.1%,67.1%,82%,78.6%,96.8%,90.1%,–
COc1ccc(-c2cc(-c3nnc(SCC(=O)Nc4ccc(/C(C)=N\O)cc4)o3)c3ccccc3n2)cc1,99.5%,96.3%,113%,99.3%,105%,109%,100%,95.5%,118%,109%,96.5%,97.8%,114%,106%,101%,105%,111%,101%,115%,–
O=C(Nc1cc(Nc2ncccc2-c2ncnc3nc[nH]c23)ccc1F)c1cc(C(F)(F)F)cc(C(F)(F)F)c1,-3.98% (active),16.8%,–,-14.4% (active),-30.4% (active),-31.3% (active),0.774% (active),-3.09% (active),-60.2% (active),20.9%,-13.7% (active),-58.4% (active),-51.3% (active),-63.4% (active),21.8%,-52.8% (active),-56% (active),-0.588% (active),–,11.7%
Cc1ccc(C(=O)O)o1,100%,104%,105%,109%,108%,89.9%,93.1%,97.1%,107%,107%,103%,104%,111%,118%,98.1%,99.8%,99.5%,103%,101%,–
OCCNc1nc(NCCO)nc(Nc2ccc(C3=NN(c4cc(Cl)cc(Cl)c4)C(c4ccccc4)C3)cc2)n1 (stereo unspecified),50.1%,96.2%,57.6%,29.1%,23.7%,72.1%,35.9%,40.3%,34.4%,45.8%,18.4%,59.2%,42.1%,11%,50.8%,10%,38%,91.2%,46.2%,–
COc1ccc(-c2nc(C#N)c(NCC(c3ccc(Cl)cc3)N3CCCCC3)o2)cc1 (stereo unspecified),91.7%,96%,83.7%,107%,101%,89.3%,93.5%,92.5%,–,94%,76.7%,91.4%,102%,71.8%,89.7%,96.1%,101%,109%,92.7%,84.6%
C#C[C@@]1(O)[C@@H](CO)O[C@@H](n2cc(Cl)c3c(N)ccnc32)[C@@H]1O,71.9%,96.7%,74.6%,120%,25.1%,48.2%,67%,81.2%,63.4%,56.1%,42.8%,82.3%,57.4%,106%,87.4%,81.9%,89.3%,89.2%,85.3%,–
O=c1[nH]nc(-c2ccccc2)c2sc(NC(=S)Nc3ccc(Cl)cc3)nc12,86%,89.3%,100%,79.4%,97.6%,97.2%,90.7%,92.5%,101%,94.8%,80.6%,105%,101%,102%,93.3%,98.3%,98%,104%,97.4%,–
COc1ccc(Cc2nc(C#N)c(N3CCN(c4ccc(F)cc4)CC3)o2)cc1,86.3%,74.1%,99.5%,95.8%,104%,88.2%,92.1%,91.1%,103%,100%,75.3%,104%,98.4%,76%,90.5%,95.5%,98.2%,112%,90%,–
C=C(C)[C@@H]1CC[C@]2(C(=O)N3CCN(C)CC3)CC[C@]3(C)[C@H](CC[C@@H]4[C@@]5(C)C/C(=C/c6ccco6)C(=O)C(C)(C)[C@@H]5CC[C@]43C)[C@@H]12,79.9%,86.4%,79.9%,73.6%,64.9%,55.7%,60.6%,71.2%,74.6%,84.3%,36.2%,66.8%,58.8%,45.2%,68.9%,18.9%,62%,48.6%,59.9%,–
COc1ccc2nc3nc4ccc[nH]c4cc3c2c1,73.9%,91.6%,87.6%,87.9%,73.7%,122%,91.2%,86.2%,97.9%,88.3%,99.6%,90%,98%,101%,84.5%,112%,94%,115%,101%,–
CC1(C)Cc2c(Br)c(Br)c(Br)c(OCC(O)CN3CCOCC3)c2O1 (stereo unspecified),93.9%,109%,72.4%,97.3%,93.8%,-38.2% (active),86.7%,79.2%,116%,106%,44.1%,35%,83.2%,70.6%,105%,113%,92.9%,97.3%,94.5%,–
O=C1CCC23OC(c4ccccc4N12)C(O)C(O)C3O (stereo unspecified),102%,107%,98.6%,104%,112%,113%,94.5%,98.8%,–,107%,90.4%,91.6%,103%,113%,96.6%,110%,101%,102%,100%,81%
N#Cc1c(NC(=O)c2cccs2)[n+]([O-])c2cc(C(F)(F)F)ccc2[n+]1[O-],95.2%,97.1%,93.7%,112%,109%,33.2%,96.1%,114%,109%,114%,87.7%,132%,96.8%,109%,105%,97.9%,101%,91.4%,116%,–
CCC1=C[C@H]2CN(CCc3c([nH]c4ccccc34)[C@@](C(=O)OC)(c3cc4c(cc3OC)N(C)[C@H]3[C@@](O)(C(=O)OC)[C@H](OC(C)=O)[C@]5(CC)[C@@H]6C[C@@H]6CN6CC[C@]43[C@@H]65)C2)C1,44%,47.9%,66.1%,10.7%,5.3% (active),-7.42% (active),17.7%,12.6%,-43.5% (active),18.3%,2.96% (active),37.3%,-21.9% (active),47.6%,7.66% (active),11.1%,-13.3% (active),55.1%,-32% (active),–
